The results in this text go back to PubChem BioAssay (NCI).

Values joined by “and” are separate entries in the source; they are usually repeats but may differ in a detail not shown here. Equal values may be shown once. The panel holds about 83,000 compounds, 20% with a hit somewhere; the sample as a whole holds those more often.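 Treatment: one concentration, 48 hours, 96-well format. Scoring: percent growth, with anything below 10 considered active.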 Active and inactive are the calls of the source.

This assay has as its system LOX IMVI melanoma. Put plainly: NCI-60 one-dose screen, 48 h (100 = growth as untreated, 0 = no growth, -100 = all killed). Conditions: 10 µM unless noted. As for the experimental part:
Growth inhibition of the LOX IMVI human tumor cell line is measured as a screen for anti-cancer activity. Cells are grown in 96 well plates and exposed to the test compound for 48 hours. Compounds are tested at a single concentration, which is 10^-5 M for most compounds. The reported endpoint is percent growth (GI% or GIPRCNT), where numbers from 0 - 100% represent growth inhibition, and numbers from -100% - 0 represent cell death. For example, a value of 40 represents 60% growth inhibition. A value of 0 means no net growth occurred over the course of the experiment. A value of -40 indicates 40% of cells at the beginning of the experiment died by the end of the experiment. A value of -100 means all cells are dead at the end of the experiment.
NCI-60 Human Tumor Cell Lines Screen was performed using the standard one-dose NCI protocol, which is described in more detail at https://dtp.cancer.gov/discovery_development/nci-60/default.htm.
Compounds with GIPRCNT values below 10 were considered active. Activity score was based on GIPRCNT using the following formula: […]
Score is 0 for GIPRCNT values of 100 or above, 50 for GIPRCNT values of 0, and 100 for GIPRCNT values of -100.
For `O=C(O)c1c2c(nc3ccccc13)Cc1ccccc1-2`, the growth is 99.9% (inactive) and 90.1% (inactive).

For the compound `CCN(CC)CCO/N=C1\CC(c2ccc(OC)c(OC)c2)Oc2ccccc21` (stereo not given), the growth was 89.6% (inactive).

In the case of `O=C(Nc1ccccc1)OCC(CN1CCCCC1)OC(=O)Nc1ccccc1` (stereo not given), the growth is 76.7% (inactive) and 95.2% (inactive).

Consider `O=S(=O)(O)c1ccc2cc(O)ccc2c1`, for which the growth was 104% (inactive).

For `CCOC(=O)c1csc(N)n1`, the growth was 105% (inactive) and 99.1% (inactive).

As for `CC(C)(C)OC(=O)c1ccc(NCc2cc(O)ccc2O)cc1`, the growth was 24.3% (inactive).

On to `O=c1ccn2c(n1)OC1CC2OC1COC(c1ccccc1)(c1ccccc1)c1ccccc1` (stereo not given), for which the growth was 105% (inactive).

Regarding `O=C1Cc2ccccc2C(=O)N1`, the growth was 42.1% (inactive).

For `Cc1onc(-c2c(F)cccc2Cl)c1-c1ncc(-c2ccc(Cl)cc2)o1`, the growth was 12.5% (inactive).

Take `CC(C)(C)OC(=O)CC1(O)CCCCC1`: the growth was 102% (inactive).

Turning to `O=C(O)c1cc(=O)[nH]c(=O)[nH]1`, the growth was 98.8% (inactive) and 92.3% (inactive).

Take `CCC(C)NC(=O)c1ccccc1C` (stereo not given): the growth was 95.7% (inactive).

With `Cc1ccc(S(=O)(=O)n2ccnc2)cc1`, the growth is 95.5% (inactive).

Take `O=c1[nH]c(=O)c2[nH]c(=O)[nH]c2[nH]1`: the growth is 102% (inactive).

Consider `OC(CC(c1ccccc1)c1cccc2ccccc12)(c1ccccc1)c1ccccc1` (stereo not given), for which the growth was 80.5% (inactive) and 74.8% (inactive).

With `CC(O)CCNC(c1ccccc1)C(O)c1ccccc1` (stereo not given), the growth was 99% (inactive).

Regarding `Nc1ccc(O)c(C(=O)O)c1`, the growth is 84% (inactive) and 99.5% (inactive).

Take `CC(C)(C)C1CCC(=NO)CC1` (stereo not given): the growth is 99.8% (inactive).

Take `COc1ccc2oc3cc(NCCN(C)C)ccc3c(=O)c2c1`: the growth is 83% (inactive) and 58.2% (inactive).

For `CC(=O)Oc1cc(C)c(OC(C)=O)c(C)c1C`, the growth is 83.6% (inactive).

For the compound `O=C1CCC(=O)N1CC1CC2CCC1C2` (stereo not given), the growth is 101% (inactive) and 96.2% (inactive).

`CCC(C)(O)CCC(C)(O)CC` (stereo not given): the growth was 98.1% (inactive).

Consider `O=C(O)COc1ccccc1F`, for which the growth was 96.5% (inactive).

`CC(=O)Nc1ccc(OC(C)=O)cc1`: the growth is -24% (active) and 100% (inactive).

Turning to `COc1ccc(COC=O)cc1`, the growth is 100% (inactive).

Consider `c1ccc2c[n+](Cc3ccc4ccccc4n3)ccc2c1`, for which the growth is 88.8% (inactive).

As to `C/C=C(/C(=O)NC(N)=O)C(C)C`, the growth is 100% (inactive).

Turning to `CC(=O)Oc1ccc(C2(c3ccc(OC(C)=O)cc3)C(=O)Nc3ccccc32)cc1`, the growth is 53.9% (inactive) and 46.7% (inactive).

As for `COc1ccc(CCl)c(C)c1OC`, the growth is 94.3% (inactive).

Regarding `O=C(O)/C=C/C=C/c1ccccc1`, the growth was 99.3% (inactive) and 97.9% (inactive).

As for `O=P(O)(O)OC1C(OP(=O)(O)O)C(OP(=O)(O)O)C(OP(=O)(O)O)C(OP(=O)(O)O)C1OP(=O)(O)O.[Cu+2]` (stereo not given), the growth was 69.7% (inactive).

Regarding `CCOC(=O)C1=CC(=O)CC(C)(C)O1`, the growth is 103% (inactive) and 107% (inactive).

As for `CC1(CO)CCCC1NCCNC1CCCC1(C)CO` (stereo not given), the growth is 98.8% (inactive).

`O=C(O)C#Cc1ccc(Cl)cc1`: the growth is 91.5% (inactive).

`O=C(N=C1C(=O)C2(CCCCC2)C2(N=C(c3ccccc3)OC2=O)C12CCCCC2)c1ccccc1` (stereo not given): the growth was 71.5% (inactive).

For the compound `Nc1ccc(Cl)c(S(=O)(=O)O)c1`, the growth is 97.5% (inactive).

With `O=[N+]([O-])c1cccc2ccc(N/N=C/c3ccccc3O)nc12`, the growth was 83.6% (inactive) and 91.4% (inactive).

With `O=[N+]([O-])c1ccc(NC(c2ccccc2)c2ccc3cccnc3c2O)cc1` (stereo not given), the growth is 9.64% (active).

For `O=C(NC(CSSCC(NC(=O)OCc1ccccc1)C(=O)O)C(=O)O)OCc1ccccc1` (stereo not given), the growth was 103% (inactive) and 95% (inactive).

For `ON=C(C1CCCCC1)C1CCCCC1`, the growth was 95.6% (inactive).
